Our source for the binding signal values is article PMC7862700, “An all-to-all approach to the identification of sequence-specific readers for epigenetic DNA modifications on cytosine”.

Holding throughout (experiment): DAPPL (digital affinity profiling via proximity ligation, sequencing); 10 mM Tris-HCl pH 7.5, 50 mM NaCl, 1 mM DTT, 4% glycerol, room temperature, 30 min; GST-TFs on glutathione beads, 16-mer random dsDNA library, 0.1% formaldehyde crosslink after washing; high values mean tight binding
For assay [1], the target named is T1, FLI1 (Homo sapiens, UniProt Q01543 1-452).
T1 sequence: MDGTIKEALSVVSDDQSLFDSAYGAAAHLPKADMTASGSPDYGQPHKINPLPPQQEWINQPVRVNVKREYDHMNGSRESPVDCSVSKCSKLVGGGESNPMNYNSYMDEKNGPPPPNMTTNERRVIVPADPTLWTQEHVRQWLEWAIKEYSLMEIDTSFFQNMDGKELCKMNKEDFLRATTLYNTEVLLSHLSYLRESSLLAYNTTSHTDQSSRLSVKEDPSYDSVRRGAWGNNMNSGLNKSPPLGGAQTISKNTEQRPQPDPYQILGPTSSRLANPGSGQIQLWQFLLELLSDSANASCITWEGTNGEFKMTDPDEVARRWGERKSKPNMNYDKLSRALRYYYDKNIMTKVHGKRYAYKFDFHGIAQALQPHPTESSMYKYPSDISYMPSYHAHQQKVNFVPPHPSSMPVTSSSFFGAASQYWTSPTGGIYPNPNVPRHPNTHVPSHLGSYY
The note with it: protein: recombinant; tags: N-terminal GST; dsDNA, one strand shown. The method in brief: (§1)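 In yeast, human transcription factors were expressed with a GST fusion, then pulled down on glutathione beads and given DNA barcodes. Pooled with a tag-only sample, they were exposed to 200 nmole of a 16-mer random double-stranded DNA library (Tris/NaCl/DTT/glycerol buffer, room temperature, 30 min), washed, crosslinked with 0.1% formaldehyde, proximity-ligated using BsaI/T4 ligase for 1 h at 37 °C, PCR-amplified and read on an Illumina NextSeq500. Each hexamer's frequency of reads for a factor, divided by the matching frequency for the tag-only sample, gives the binding signal.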

The target in assay [2] is T2, ELK1 (Homo sapiens, UniProt P19419 1-428).
T2 sequence: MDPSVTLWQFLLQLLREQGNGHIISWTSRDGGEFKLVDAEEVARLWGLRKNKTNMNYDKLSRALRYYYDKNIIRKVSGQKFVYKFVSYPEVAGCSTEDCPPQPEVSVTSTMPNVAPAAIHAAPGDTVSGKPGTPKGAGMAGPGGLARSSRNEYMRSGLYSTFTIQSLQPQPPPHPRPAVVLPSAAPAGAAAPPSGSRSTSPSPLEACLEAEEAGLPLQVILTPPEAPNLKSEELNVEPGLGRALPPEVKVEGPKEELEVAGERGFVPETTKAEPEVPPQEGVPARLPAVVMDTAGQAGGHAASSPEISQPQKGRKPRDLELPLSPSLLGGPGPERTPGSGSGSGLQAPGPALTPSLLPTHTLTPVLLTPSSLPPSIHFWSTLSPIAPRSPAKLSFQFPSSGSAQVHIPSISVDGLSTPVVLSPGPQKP
The note with it: protein: recombinant; tags: N-terminal GST; dsDNA, one strand shown. In a few lines: as §1

The target of assay [3] is T3, GABPA (Homo sapiens, UniProt Q06546 1-454).
T3 sequence: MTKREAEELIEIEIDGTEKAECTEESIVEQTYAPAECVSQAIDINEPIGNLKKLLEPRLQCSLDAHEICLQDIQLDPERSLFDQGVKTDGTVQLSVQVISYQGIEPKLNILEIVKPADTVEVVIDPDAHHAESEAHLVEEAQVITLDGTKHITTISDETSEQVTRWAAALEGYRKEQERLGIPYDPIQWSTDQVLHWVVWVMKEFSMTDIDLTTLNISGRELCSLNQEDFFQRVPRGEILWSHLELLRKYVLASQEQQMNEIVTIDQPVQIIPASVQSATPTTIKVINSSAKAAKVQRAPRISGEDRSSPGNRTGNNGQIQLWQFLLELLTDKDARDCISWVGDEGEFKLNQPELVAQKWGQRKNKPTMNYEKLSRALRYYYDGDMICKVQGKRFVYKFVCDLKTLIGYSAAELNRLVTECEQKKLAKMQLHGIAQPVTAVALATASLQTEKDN
The note with it: protein: recombinant; tags: N-terminal GST; dsDNA, one strand shown. The method in brief: as §1

For assay [4], the target named is T4, ERG (Homo sapiens, UniProt P11308 1-479).
T4 sequence: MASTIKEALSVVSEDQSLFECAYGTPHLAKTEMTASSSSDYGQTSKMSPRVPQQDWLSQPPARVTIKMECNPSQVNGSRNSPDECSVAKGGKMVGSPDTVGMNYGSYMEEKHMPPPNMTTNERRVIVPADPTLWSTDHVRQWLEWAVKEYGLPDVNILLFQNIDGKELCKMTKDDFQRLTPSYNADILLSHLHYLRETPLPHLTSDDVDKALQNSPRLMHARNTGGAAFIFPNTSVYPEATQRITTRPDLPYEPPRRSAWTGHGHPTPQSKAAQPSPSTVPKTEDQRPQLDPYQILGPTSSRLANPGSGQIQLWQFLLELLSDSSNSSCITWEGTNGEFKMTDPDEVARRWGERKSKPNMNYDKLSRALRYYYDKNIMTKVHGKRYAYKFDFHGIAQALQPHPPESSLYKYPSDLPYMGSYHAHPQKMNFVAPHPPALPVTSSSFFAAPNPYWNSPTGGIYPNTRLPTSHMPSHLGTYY
The conditions noted are these: protein: recombinant; tags: N-terminal GST; dsDNA, one strand shown. In a few lines: as §1

The target in assay [5] is ELF1 (Homo sapiens, UniProt P32519 1-619). The note with it: protein: recombinant; tags: N-terminal GST; dsDNA, one strand shown. In a few lines: as §1
Sequence of ELF1 (P32519 whole entry): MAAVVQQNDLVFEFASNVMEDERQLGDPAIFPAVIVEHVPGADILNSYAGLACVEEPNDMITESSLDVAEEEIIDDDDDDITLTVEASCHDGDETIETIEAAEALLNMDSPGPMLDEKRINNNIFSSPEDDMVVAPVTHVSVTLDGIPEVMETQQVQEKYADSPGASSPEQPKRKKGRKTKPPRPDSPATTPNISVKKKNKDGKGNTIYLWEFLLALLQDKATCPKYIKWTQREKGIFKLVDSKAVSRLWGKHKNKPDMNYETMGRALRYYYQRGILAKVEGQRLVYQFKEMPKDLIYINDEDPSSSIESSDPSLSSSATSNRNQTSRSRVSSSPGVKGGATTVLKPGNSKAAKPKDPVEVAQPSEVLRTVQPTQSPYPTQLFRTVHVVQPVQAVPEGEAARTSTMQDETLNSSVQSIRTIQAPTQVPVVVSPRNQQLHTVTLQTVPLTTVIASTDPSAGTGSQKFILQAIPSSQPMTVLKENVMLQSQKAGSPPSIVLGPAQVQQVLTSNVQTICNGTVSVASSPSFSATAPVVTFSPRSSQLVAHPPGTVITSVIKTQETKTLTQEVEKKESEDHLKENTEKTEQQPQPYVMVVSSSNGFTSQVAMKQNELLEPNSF
The target in assay [6] is T5, EHF (Homo sapiens, UniProt Q9NZC4 1-300).
T5 sequence: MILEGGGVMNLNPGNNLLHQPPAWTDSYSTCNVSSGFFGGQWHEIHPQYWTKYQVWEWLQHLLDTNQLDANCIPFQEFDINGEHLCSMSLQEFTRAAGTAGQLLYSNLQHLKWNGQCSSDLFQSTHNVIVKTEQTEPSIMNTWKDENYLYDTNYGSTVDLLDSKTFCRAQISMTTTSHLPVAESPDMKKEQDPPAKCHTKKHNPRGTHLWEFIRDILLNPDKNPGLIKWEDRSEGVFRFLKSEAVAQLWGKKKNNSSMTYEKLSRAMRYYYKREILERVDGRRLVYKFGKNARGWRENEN
The note with it: protein: recombinant; tags: N-terminal GST; dsDNA, one strand shown. The method in brief:
as §1

In assay [7] the target is SPI1 (Homo sapiens, UniProt P17947 1-270). The conditions noted are these: protein: recombinant; tags: N-terminal GST; dsDNA, one strand shown. The method in brief: as §1
Assay [8] has as its target SPIB (Homo sapiens, UniProt Q01892 1-262). The note with it: protein: recombinant; tags: N-terminal GST; dsDNA, one strand shown. The method in brief: as §1
The target of assay [9] is T6, ELK3 (Homo sapiens, UniProt P41970 1-407).
T6 sequence: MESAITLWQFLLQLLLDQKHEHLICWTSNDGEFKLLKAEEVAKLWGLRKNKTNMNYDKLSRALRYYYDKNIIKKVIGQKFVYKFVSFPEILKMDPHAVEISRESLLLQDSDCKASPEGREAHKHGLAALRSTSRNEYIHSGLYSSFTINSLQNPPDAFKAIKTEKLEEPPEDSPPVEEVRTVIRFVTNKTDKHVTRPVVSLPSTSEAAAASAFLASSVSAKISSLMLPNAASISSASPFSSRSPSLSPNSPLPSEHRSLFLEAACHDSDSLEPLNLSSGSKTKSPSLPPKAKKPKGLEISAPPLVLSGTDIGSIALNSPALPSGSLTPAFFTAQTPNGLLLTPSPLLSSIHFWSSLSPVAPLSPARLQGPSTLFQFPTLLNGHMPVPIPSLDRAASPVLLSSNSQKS
The note with it: protein: recombinant; tags: N-terminal GST; dsDNA, one strand shown. The method in brief: as §1

Assay [10] has as its target T7, FEV (Homo sapiens, UniProt Q99581 1-238).
T7 sequence: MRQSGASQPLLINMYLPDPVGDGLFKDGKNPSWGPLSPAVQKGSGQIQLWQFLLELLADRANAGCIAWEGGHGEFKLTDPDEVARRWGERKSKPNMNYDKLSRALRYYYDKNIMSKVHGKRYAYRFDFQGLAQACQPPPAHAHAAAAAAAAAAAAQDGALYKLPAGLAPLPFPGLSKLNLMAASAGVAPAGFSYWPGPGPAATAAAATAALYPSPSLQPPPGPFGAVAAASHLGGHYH
The note with it: protein: recombinant; tags: N-terminal GST; dsDNA, one strand shown. In a few lines:
as §1

In assay [11] the target is ETV5 (Homo sapiens, UniProt P41161 1-510). The conditions noted are these: protein: recombinant; tags: N-terminal GST; dsDNA, one strand shown. In a few lines: as §1
Sequence of ETV5 (P41161 whole entry): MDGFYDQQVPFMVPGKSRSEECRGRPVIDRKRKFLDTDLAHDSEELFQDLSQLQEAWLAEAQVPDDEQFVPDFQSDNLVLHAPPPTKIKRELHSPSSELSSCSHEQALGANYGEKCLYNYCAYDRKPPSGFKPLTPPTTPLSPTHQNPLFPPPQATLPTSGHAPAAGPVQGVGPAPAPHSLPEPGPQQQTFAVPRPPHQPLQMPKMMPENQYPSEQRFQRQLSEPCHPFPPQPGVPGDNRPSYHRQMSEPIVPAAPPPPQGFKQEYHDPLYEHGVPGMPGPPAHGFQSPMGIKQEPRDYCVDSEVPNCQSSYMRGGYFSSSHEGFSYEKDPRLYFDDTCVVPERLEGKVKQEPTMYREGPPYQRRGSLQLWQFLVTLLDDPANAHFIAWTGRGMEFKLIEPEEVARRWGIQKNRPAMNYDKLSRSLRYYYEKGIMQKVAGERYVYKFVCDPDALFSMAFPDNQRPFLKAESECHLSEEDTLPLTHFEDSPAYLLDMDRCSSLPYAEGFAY
Assay [12] addresses HSF1 (Homo sapiens, UniProt Q00613 1-529). The note with it: protein: recombinant; tags: N-terminal GST; chain copies: 3; dsDNA, one strand shown. In a few lines: as §1
In assay [13] the target is T8, SPIC (Homo sapiens, UniProt Q8N5J4 1-248).
T8 sequence: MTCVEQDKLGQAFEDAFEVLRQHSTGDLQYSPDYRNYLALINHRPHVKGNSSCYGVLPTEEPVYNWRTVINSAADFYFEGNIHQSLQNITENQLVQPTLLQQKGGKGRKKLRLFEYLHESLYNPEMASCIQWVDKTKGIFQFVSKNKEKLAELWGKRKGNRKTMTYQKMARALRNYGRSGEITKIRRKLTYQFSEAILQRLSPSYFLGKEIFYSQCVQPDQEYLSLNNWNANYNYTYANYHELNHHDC
The note with it: protein: recombinant; tags: N-terminal GST; dsDNA, one strand shown. The method in brief:
as §1

The target of assay [14] is ELF4 (Homo sapiens, UniProt Q99607 1-663). The note with it: protein: recombinant; tags: N-terminal GST; dsDNA, one strand shown. The method in brief:
as §1

Assay [15] has as its target T9, ELK4 (Homo sapiens, UniProt P28324-2 1-405).
T9 sequence: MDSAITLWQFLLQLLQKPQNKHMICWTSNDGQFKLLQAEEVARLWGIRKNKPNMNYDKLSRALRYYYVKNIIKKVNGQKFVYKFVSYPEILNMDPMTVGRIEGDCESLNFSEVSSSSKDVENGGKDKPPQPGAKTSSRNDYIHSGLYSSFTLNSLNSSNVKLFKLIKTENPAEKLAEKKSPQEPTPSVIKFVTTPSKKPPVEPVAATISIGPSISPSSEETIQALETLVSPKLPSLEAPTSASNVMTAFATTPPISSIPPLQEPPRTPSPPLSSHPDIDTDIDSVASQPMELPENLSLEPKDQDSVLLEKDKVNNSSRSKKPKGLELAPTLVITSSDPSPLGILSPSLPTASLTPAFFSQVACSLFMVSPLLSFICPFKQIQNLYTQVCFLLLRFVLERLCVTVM
The note with it: protein: recombinant; tags: N-terminal GST; dsDNA, one strand shown. In a few lines:
as §1

Assay [16] has as its target T10, ETV2 (Homo sapiens, UniProt O00321 1-342).
T10 sequence: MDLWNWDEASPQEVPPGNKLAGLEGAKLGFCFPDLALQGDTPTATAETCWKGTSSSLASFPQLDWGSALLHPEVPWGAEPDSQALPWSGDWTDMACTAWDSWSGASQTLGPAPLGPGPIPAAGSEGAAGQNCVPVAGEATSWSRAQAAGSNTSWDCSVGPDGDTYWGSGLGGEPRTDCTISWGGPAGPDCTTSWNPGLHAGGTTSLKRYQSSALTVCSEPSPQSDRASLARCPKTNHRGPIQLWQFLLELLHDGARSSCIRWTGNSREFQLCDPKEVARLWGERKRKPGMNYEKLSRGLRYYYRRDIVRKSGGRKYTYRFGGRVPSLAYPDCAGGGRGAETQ
The note with it: protein: recombinant; tags: N-terminal GST; dsDNA, one strand shown. In a few lines:
as §1

The target of assay [17] is T11, ELF3 (Homo sapiens, UniProt P78545 1-371).
T11 sequence: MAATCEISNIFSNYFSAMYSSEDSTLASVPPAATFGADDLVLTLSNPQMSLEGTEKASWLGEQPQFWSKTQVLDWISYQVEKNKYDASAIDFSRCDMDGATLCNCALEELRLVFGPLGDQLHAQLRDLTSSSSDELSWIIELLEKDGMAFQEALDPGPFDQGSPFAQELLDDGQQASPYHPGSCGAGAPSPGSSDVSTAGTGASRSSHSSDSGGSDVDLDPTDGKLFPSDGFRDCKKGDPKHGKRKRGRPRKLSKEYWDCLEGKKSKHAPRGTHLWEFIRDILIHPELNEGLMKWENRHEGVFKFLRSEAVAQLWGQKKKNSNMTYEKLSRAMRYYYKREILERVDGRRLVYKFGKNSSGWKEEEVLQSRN
The conditions noted are these: protein: recombinant; tags: N-terminal GST; dsDNA, one strand shown. The method in brief: as §1

Assay [18] has as its target CRX (Homo sapiens, UniProt O43186 1-299). The conditions noted are these: protein: recombinant; tags: N-terminal GST; dsDNA, one strand shown. The method in brief: as §1
The target in assay [19] is ETV1 (Homo sapiens, UniProt P50549 1-477). The note with it: protein: recombinant; tags: N-terminal GST; dsDNA, one strand shown. In a few lines: as §1
Sequence of ETV1 (P50549 whole entry): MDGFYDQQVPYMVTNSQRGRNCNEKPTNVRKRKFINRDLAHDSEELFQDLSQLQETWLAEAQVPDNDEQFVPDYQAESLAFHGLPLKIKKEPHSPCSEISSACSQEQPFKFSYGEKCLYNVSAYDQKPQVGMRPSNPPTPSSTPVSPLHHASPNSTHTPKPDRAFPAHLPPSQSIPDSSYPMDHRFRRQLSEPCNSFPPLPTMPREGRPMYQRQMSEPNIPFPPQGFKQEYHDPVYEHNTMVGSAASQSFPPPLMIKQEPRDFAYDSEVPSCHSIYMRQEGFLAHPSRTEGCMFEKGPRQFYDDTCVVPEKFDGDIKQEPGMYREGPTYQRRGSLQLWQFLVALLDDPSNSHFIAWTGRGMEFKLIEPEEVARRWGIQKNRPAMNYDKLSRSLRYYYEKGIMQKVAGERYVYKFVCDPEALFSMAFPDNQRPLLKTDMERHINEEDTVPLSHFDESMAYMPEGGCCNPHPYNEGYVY

Sequence of CRX (O43186 whole entry): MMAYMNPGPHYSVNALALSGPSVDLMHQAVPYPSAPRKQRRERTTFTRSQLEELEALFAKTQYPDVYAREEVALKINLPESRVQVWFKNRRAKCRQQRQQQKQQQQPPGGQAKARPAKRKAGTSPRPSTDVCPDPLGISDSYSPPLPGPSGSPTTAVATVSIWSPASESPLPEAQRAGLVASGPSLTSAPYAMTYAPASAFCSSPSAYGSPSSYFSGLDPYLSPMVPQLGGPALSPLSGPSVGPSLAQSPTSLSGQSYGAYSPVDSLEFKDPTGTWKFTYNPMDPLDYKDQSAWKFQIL
Sequence of ELF4 (Q99607 whole entry): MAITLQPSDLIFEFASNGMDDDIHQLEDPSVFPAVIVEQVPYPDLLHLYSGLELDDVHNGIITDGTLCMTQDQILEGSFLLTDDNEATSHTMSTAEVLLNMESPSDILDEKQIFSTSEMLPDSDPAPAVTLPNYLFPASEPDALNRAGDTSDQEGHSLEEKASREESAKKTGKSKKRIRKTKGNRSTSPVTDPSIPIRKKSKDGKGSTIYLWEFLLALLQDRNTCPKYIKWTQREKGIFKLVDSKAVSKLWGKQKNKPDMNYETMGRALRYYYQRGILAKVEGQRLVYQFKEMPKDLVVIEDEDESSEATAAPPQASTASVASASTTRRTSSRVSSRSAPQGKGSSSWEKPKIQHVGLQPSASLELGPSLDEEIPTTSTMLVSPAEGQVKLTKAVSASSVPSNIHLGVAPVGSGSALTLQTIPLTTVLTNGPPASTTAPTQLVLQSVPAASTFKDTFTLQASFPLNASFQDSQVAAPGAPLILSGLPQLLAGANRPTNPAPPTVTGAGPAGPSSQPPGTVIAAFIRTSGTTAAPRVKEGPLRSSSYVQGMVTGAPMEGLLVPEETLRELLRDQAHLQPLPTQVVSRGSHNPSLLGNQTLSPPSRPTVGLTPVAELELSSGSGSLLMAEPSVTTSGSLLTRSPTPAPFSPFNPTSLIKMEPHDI
Sequence of SPIB (Q01892 whole entry): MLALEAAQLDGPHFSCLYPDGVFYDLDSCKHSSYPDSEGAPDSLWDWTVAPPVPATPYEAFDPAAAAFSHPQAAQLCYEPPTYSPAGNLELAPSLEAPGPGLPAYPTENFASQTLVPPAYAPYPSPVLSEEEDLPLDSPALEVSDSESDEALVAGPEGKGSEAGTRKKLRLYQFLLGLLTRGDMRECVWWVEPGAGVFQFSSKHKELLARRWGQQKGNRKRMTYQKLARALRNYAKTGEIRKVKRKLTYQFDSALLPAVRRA
Sequence of HSF1 (Q00613 whole entry): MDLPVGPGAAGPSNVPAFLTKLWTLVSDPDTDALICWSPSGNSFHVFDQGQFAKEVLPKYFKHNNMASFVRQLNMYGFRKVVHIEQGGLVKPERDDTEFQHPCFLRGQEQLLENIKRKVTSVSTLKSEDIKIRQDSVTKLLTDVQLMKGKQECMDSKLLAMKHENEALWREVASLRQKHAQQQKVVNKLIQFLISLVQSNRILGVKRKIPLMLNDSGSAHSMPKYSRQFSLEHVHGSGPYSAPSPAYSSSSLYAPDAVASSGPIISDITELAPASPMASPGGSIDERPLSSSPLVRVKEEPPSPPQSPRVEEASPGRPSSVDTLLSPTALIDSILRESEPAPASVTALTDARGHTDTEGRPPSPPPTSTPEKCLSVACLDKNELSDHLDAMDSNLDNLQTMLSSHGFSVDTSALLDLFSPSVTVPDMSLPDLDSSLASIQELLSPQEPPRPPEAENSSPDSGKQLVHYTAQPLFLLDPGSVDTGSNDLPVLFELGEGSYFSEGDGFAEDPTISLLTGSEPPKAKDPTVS

With AATCCG, the binding signal was 1.53 fold enrichment (6-mer frequency, TF over GST control) in assay [1]; 1.62 fold enrichment (6-mer frequency, TF over GST control) in [2]; 1.44 fold enrichment (6-mer frequency, TF over GST control) in assay [3]; 1.84 fold enrichment (6-mer frequency, TF over GST control) in assay [4]; 1.5 fold enrichment (6-mer frequency, TF over GST control) in assay [5]; 1.55 fold enrichment (6-mer frequency, TF over GST control) in assay [6]. The binding signal in assay [7] was 1.59 fold enrichment (6-mer frequency, TF over GST control); in assay [8], 1.68 fold enrichment (6-mer frequency, TF over GST control); in assay [9], 1.5 fold enrichment (6-mer frequency, TF over GST control); in assay [10], 2.44 fold enrichment (6-mer frequency, TF over GST control); in assay [11] it was 1.65 fold enrichment (6-mer frequency, TF over GST control); in assay [12] it was 2.09 fold enrichment (6-mer frequency, TF over GST control). Also, the binding signal in [13] is 1.48 fold enrichment (6-mer frequency, TF over GST control); in assay [14] it was 1.46 fold enrichment (6-mer frequency, TF over GST control); in assay [15], 1.33 fold enrichment (6-mer frequency, TF over GST control); in assay [16], 1.47 fold enrichment (6-mer frequency, TF over GST control); in assay [17], 1.32 fold enrichment (6-mer frequency, TF over GST control); in assay [18] it was 3.2 fold enrichment (6-mer frequency, TF over GST control). The binding signal in [19] was 1.43 fold enrichment (6-mer frequency, TF over GST control).
